Hits are enriched below; roughly 11% of the tested compounds scored in any of these assays.
AMA1 RON2 block = disrupts binding of P. falciparum AMA1 to RON2; Potency, µM (top dose mostly 58.2 µM), actives largely listed as inhibitors; AID 720542; AlphaScreen AMA1-biotinylated RON2 peptide binding; 360,000 compounds, 0.2% hits; note: nearly all actives have a fitted effect of over 45% in size
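AMA1 (3D7) with his tag at 25 nM final met compounds first, then biotinylated RON2 peptide at 25 nM; detection used donor plus acceptor beads, 10 µg/mL apiece, read by AlphaScreen after 30 min at room temperature.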
Pf growth 48h = P. falciparum growth inhibition at 48 hours (one generation) | 310,000 compounds, 5.9% hits | Potency, µM (series often up to 28.7 µM), usual class: inhibitors | AID 504832 | P. falciparum luciferase growth in erythrocytes, 48 h
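Luciferase-expressing P. falciparum in infected erythrocytes (2% hematocrit, 0.1% parasitemia final) in RPMI 1640/0.5% Albumax were exposed to compound for 48 hours at 37 C, 5% CO2; growth read as luminescence.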
NS1 function inh = influenza NS1 inhibition; Potency, µM (titrated, usually from 46.1 µM); 270,000 compounds, 0.4% hits; calls by dose curve; note: actives are rising curves; nearly all actives have a fitted effect of over 50% in size
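Growth recovery, yeast-based: influenza A NS1 expressed in S. cerevisiae causes slow growth, and suppressors are detected by OD600. The parent strain without NS1 is used as positive control.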
Pf growth 96h = inhibits malaria parasite growth, 96 h; P. falciparum luciferase reporter growth, 96 h; Potency, µM (titrated, usually from 28.7 µM), actives largely listed as inhibitors; 320,000 compounds, 6.9% hits
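Two parasite generations (96 h, 37 C, 5% CO2) of compound exposure in infected erythrocytes (0.05% parasitemia, 2% hematocrit). Luciferase-reporter P. falciparum; decreased luminescence indicates inhibited growth, aimed at apicoplast-acting delayed death.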
Sm TGR inh = inhibitors of Schistosoma mansoni thioredoxin glutathione reductase; Q962Y6; purified TGR, DTNB reduction, TNB absorbance 405 nm; Potency, µM (doses to about 114 µM), usual class: inhibitors; 360,000 compounds, 3% hits; AID 485364; note: nearly all actives have a fitted effect of over 60% in size
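Kinetic colorimetric format: TGR-catalysed, NADPH-driven DTNB reduction monitored via TNB absorbance. Enzyme dispensed at 20 nM; compound exposure 15 min at room temperature before reaction start.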
Hits are given with their value; i = inactive; ? = inconclusive; nt = no result shown; ! = not active in a repeat; [ ] = dose if it differs, or a comment. Unless noted, calls come from the whole dose curve; as a rule, active = well fitted curve in the direction sought with a large enough effect; inconclusive = small, poorly fitted or top-dose-only effect, or another doubt; inactive = no such curve, though single readings can be large; an effect the other way counts as inactive or inconclusive.

SMILES | AMA1 RON2 block | Pf growth 48h | NS1 function inh | Pf growth 96h | Sm TGR inh
CCN1C(=O)/C(=C\c2cn(-c3ccccc3)nc2-c2cccnc2)SC1=S | i | 12µM | i | ? | i
Cc1ccc(S(=O)(=O)c2nc(S(C)(=O)=O)sc2N(C)C)cc1 | i | i | i | i | 25µM
CCOC(=O)c1c(C)nc2sc3c(c2c1-c1ccc(OC)cc1)NC(c1ccc(OC)cc1)NC3=O (centres undefined) | i | ? | i | 2.6µM | i
O=C1NC(=O)N(c2ccc3c(c2)OCO3)C(=O)/C1=C\c1ccsc1 | i | i | i | i | ?
Cc1cc(N2CCN(c3ccccc3Cl)CC2)n2cc(-c3ccccc3)nc2n1 | i | ? | i | ? | i
CC(C)COP(=O)(c1ccc(N(C)C)cc1)C(O)c1ccc(Br)cc1 (centres undefined) | i | ? | i | 10µM | i
COCC1CCCN(C(=O)c2ccc3oc(CCCc4ccccc4)nc3c2)C1 (centres undefined) | i | ? | i | ? | 28µM
CCOP(=O)(c1ccc(N(C)C)cc1)C(O)c1c(Cl)cccc1Cl (centres undefined) | i | ? | i | ? | i
CC(C)c1cc(-c2nc(-c3ccc(Cl)cc3)no2)n[nH]1 | nt | nt | nt | nt | i
CCCOP(=O)(c1ccc(N(C)C)cc1)C(O)c1c(Cl)cccc1Cl (centres undefined) | i | ? | i | 8.3µM | i
COC(=O)Nc1ccc(S(=O)(=O)NCc2ccccn2)cc1 | i | i | nt | ? | i
O=C(Nc1ccccc1)c1cccc(S(=O)(=O)NC2CCCC2)c1 | i | i | i | 11.7µM | i
CCn1c(SCC(=O)Nc2ccccc2F)nnc1-c1ccoc1C | i | i | i | ? | i
Clc1nc(N2CCOCC2)ncc1Br | i | 2.6µM | i | 1.9µM | i
O=C(CCS(=O)(=O)c1ccccc1)Nc1nc2cc3c(cc2s1)OCCO3 | i | i | i | 5.22µM | 10µM
CCOC(=O)c1c(C)nc2sc(C(=O)Nc3ccccc3)c(N)c2c1-c1ccc(OC)cc1 | i | ? | i | i[5.75 µM] | i
CCOC(=O)C1CCCN(C(=O)c2ccc3[nH]c4c(c3c2)CC(C)CC4)C1 (centres undefined) | i | 9.3µM | nt | ? | i
c1ccc2sc(N3CCOCC3)nc2c1 | i | i | i | i | i
Cc1nc(C(C)NC(=O)c2cc(COc3ccc(C)c(C)c3)on2)c(C)s1 (centres undefined) | i | i | i | ? | i
CC1(OC(=O)C2CCCC2)C(=O)C=C2C=C(c3ccsc3)OC=C2C1=O (centres undefined) | i | i | i | i | 45µM
c1ccc(N2CCN(c3ccccc3)C2c2cccnc2)cc1 | i | 3.7µM | i | i | i
O=C(COC(=O)CSc1ccc(Br)cc1)NCc1ccco1 | i | i | nt | i | i
COc1ccccc1-n1c(=O)n(C)c2c(C(N)=O)nc(-c3cc(OC)c(OC)c(OC)c3)nc21 | nt | nt | nt | nt | i
COc1ccc2cc(C(=O)N3CCN(c4ccccc4OC)CC3)[nH]c2c1 | i | ? | i | ? | i
Cc1cc(C)nc(SCC(=O)OCN2C(=O)c3ccccc3C2=O)n1 | i | 1.9µM | i | i | i
SMILES | AMA1 RON2 block | Pf growth 48h | NS1 function inh | Pf growth 96h | Sm TGR inh
Cc1ccc(/C=C/C(=O)N2CCN(S(=O)(=O)c3cccs3)CC2)o1 | i | i | ? | ? | 8.9µM
CCCOP(=O)(c1ccc(N(C)C)cc1)C(O)c1ccc(Cl)cc1Cl (centres undefined) | i | 7.4µM | i | 13µM | i
O=C1c2oc3ccccc3c(=O)c2C(c2cccc(Br)c2)N1Cc1ccco1 (centres undefined) | i | i | i | 0.37µM | i
Cc1cc(N2CCN(c3ccccc3)CC2)n2c(n1)nc1ccccc12 | i | 5.9µM | i | ? | i
Cc1ccc(N(C(C)C(=O)N2CCOCC2)S(C)(=O)=O)cc1C (centres undefined) | i | ? | i | 9.3µM | i
Cc1c2cnn(CC(=O)Nc3c(F)c(F)cc(F)c3F)c(=O)c2c(C)n1Cc1ccccc1F | i | i | nt | 9.3µM | i
COc1ccc(N(C)S(=O)(=O)c2ccc3c(c2)NC(=O)CC(=O)N3)c(OC)c1 | i | i | i | ? | i
Cc1ccc(C(O)P(=O)(OCCC(C)C)c2ccc(N(C)C)cc2)cc1 (centres undefined) | i | 12µM | i | ? | i
CNC(=S)N1CCN(c2ccc(Cl)c(Cl)c2)CC1 | i | i | i | i | i
COc1ccc(CN=Cc2c(O)[nH]c3ccccc23)cc1 | i | i | nt | i | i
CC(=O)NCCC(=O)Nc1sc2c(c1-c1nc3ccccc3[nH]1)CCCC2 | i | ? | i | ? | i
Cc1nonc1C(=O)N/N=C/c1cccc(O)c1 | i | i | i | 2.1µM | 11µM
C/C(=C(/CCOC(=O)C(C)C)SS/C(CCOC(=O)C(C)C)=C(\C)N(C=O)Cc1cnc(C)nc1N)N(C=O)Cc1cnc(C)nc1N | nt | i | nt | ? | nt
COc1ccccc1CC(=O)NNC(=O)c1cccs1 | i | i | i | 0.26µM | i
CC(=O)O[C@@]12CO[C@@H]1C[C@H](O)[C@@]1(C)C(=O)[C@H](O)C3=C(C)[C@@H](OC(=O)[C@H](O)[C@@H](NC(=O)OC(C)(C)C)c4ccccc4)C[C@](O)([C@@H](OC(=O)c4ccccc4)[C@H]21)C3(C)C | nt | nt | nt | nt | i
CCCCNC(=O)c1cc2c(=O)n3cccc(C)c3nc2n(Cc2ccncc2)c1=N | i | 5.2µM | i | i | i
N#C/C(=C\c1c(F)cccc1Cl)c1nn(-c2ccccc2)c(-n2cccc2)c1C#N | i | 12µM | i | ? | i
O=C(Nc1ccccc1N1CCOCC1)c1cccc2c(Br)cccc12 | i | nt | i | i | i
O=C(C1CCCN(c2ncnc3c2nc2n3CCCCC2)C1)N1CCCCC1 (centres undefined) | i | ? | i | i | i
C=CCn1c(=NC(=O)C2COc3ccccc3O2)sc2cccc(OC)c21 (centres undefined) | i | 7.4µM | i | 1.2µM | ?
CN(C)S(=O)(=O)c1cccc(C(=O)Nc2ccccc2)c1 | i | i | i | i | i
Cc1cccc(N2C(=O)NC(=O)/C(=C\c3cnc(-c4ccccc4)nc3)C2=O)c1 | i | i | i | ? | 5.01µM
Cc1onc(-c2ccccc2)c1C(=O)N/N=C/c1ccccc1OC(C)C | i | i | i | i | i
O=C(CCC(=O)N/N=C/c1cc(Cl)cc(Cl)c1O)NCc1ccccc1 | i | i | i | i | i
CS(=O)(=O)c1ncc(CO)n1Cc1ccccc1 | i | i | i | i | i
SMILES | AMA1 RON2 block | Pf growth 48h | NS1 function inh | Pf growth 96h | Sm TGR inh
COc1ccccc1-c1cn(S(=O)(=O)c2ccc(C)cc2)nc1N | i | i | i | i | i
CNCC(O)c1ccc(OC(=O)C(C)(C)C)c(OC(=O)C(C)(C)C)c1 (centres undefined) | i | ? | nt | ? | i
CNc1c(NC(=O)COc2ccc(Cl)cc2)c(=O)oc2ccccc12 | i | 10µM | i | ? | i
CCN(CC)c1ccc(NC(=O)COC(=O)CSc2ccc(Br)cc2C)cc1 | 10µM | i | i | i | i
O=C(CSc1nnc(-c2ccco2)c(-c2ccco2)n1)Nc1ccccc1 | ? | i | ? | i | 1.8µM
O=C(COC(=O)c1cc(-c2ccc(F)cc2)nc2ccccc12)NCC1CCCO1 (centres undefined) | i | i | nt | i | i
C#CCNC(=O)C[C@@H]1C[C@@]2(C(=O)OC)CCCCC=C2N(CCCCCCCC)C1=O | i | nt | nt | nt | nt
Cc1ccc(NC(=O)CSc2ncc3ccccn23)cc1 | i | i | i | i | i
CCC(C)[C@H](NC(=O)NCCCOC(C)C)C(=O)OC (some centres undefined) | i | i | i | 12µM | i
COc1ccc(C2C(C(=O)Nc3cc(C)on3)c3ccccc3C(=O)N2C)cc1OC (centres undefined) | i | ? | i | ? | i

Screening results: PubChem BioAssay, National Center for Advancing Translational Sciences (NCATS)
